Hit rate of the full screen: of about 53,000 sequences, about 3,700 (7%) were called active. This is one part of a sample in which actives are shown more often than they occur. Unmarked numbers belong to inactive results.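 Rule for the calls: active = gene knockdowns whose robust z-score for IL-1 alpha signal is at least 2 or at most -2, so actives lie on both sides; inactive = the rest.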
Assay: Components of the Cytosolic LPS Sensing Pathway: Gene Identification via Genome-wide siRNA Screen;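 note: robust z of the log signal after scaling to non-targeting control siRNA wells of the plate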
Conditions: RAW264.7 macrophages, IL-1a HTRF, actives lie on both sides, screened at 100 nM (by protocol), cells primed 5 h with Pam3CSK4 first
Summary of the method: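 IL-1a HTRF of supernatants after 24 hour LipidA transfection of Pam3CSK4-primed (5 hours) RAW264.7 cells, 48h post-siRNA transfection (100 nM). Scores: percent of plate negative-control median, then log-based robust z-score.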

| Sequence | z-score |
| --- | --- |
| GCACUCAAAUGGUAGAUUCTT against Socs6 | -0.315 |
| GGUUAUACGCUUAGAUUUATT against Irx5 | 1.77 |
| GGCUAUGGAAAAAGAUAUGTT against Il21r | -1.02 |
| GUAGAAGAUGGAAUUUUUGTT against Rpl22l1 | 0.048 |
| GGGCAAUUAUCUUUGUUAUTT against Olfr589 | -0.0712 |
| GGGACUUGGAUCGAAUGGATT against Apeh | 0.326 |
| GGGCCAAGAGCUUCUUUGATT against Ahr | -1.46 |
| CCGUCCGAUGAAAAACAGGTT against Prm1 | -0.128 |
| GCAAAGGCCAAAUAUGAGGTT against Dbil5 | -2.71 (active) |
| GGAUCUUCCUGGAUGCCAATT against Hps1 | -2.61 (active) |
| GGACAAGCUGAGGUGAAAATT against Maats1 | -1.08 |
| GGGCUCUGUGGAAAUCAUGTT against Rnf187 | -0.043 |
| GGAAUAUUACCAGUCGGAATT against Marveld3 | 0.469 |
| GGGAAAAUUCCAGAAUCGCTT against Musk | 0.315 |
| CCGAAGGACAGUGUUUAUUTT against Mfsd11 | 0.212 |
| GACUGAGCUUCUGUGAUGGTT against Olfr921 | -2.5 (active) |
| CCCACAUCCCUAAGUUGUGTT against Kash5 | 1.55 |
| GGCACUACUAAGAACCUUATT against Tmem69 | 0.728 |
| GGAUUAAUGUUUCCUGACUTT against Mturn | 0.704 |
| CGUGCCAAUUGAAAAAAACTT against Prkn | 1.23 |
| CGAAGAGAGCUGCAUUAAATT against BC049715 | -1.37 |
| GGAGAUACCGGGAAUCCAATT against Rpl19 | 0.146 |

| Sequence | z-score |
| --- | --- |
| CCAACUAAGUGAAAUUCCATT against Aspn | -1.26 |
| GACUGCUUCCUUCUGACUGTT against Olfr399 | -0.575 |
| GGAAGAAUUUGACAACCGCTT against Mrps18c | 0.583 |
| GGUAACAACUUUUAAGCCUTT against Prps2 | -0.318 |
| GGCCGAAGAAUUCAUCUUUTT against Pomgnt2 | -0.339 |
| GGCUAAAACACUUAUCAAUTT against Poteg | -2.32 (active) |
| CCAACACUAUUACUGUAAATT against Arg2 | 0.159 |
| GGAAACUUGUUGAAGAGAUTT against Ptprz1 | 2.37 (active) |
| GGAUCAACAGUCAAUUGUGTT against Tax1bp1 | -2.16 (active) |
| GGUUUUCACUAUUUCAACUTT against Olfr187 | -1.06 |
| GGUAUUCACACUGAAGCCCTT against H2-DMa | 0.108 |
| GGAAAGUGCAUCAUAGACATT against Thrb | 0.153 |
| GGCGGCAAGCAACAACAAUTT against Ssbp1 | 0.155 |
| GGAAGCUGUCCAAAAUGAGTT against Hnf4a | 2.55 (active) |
| GCACCAUGAAUGGAGAUGATT against Prl2c5 | -2.56 (active) |
| GGAACAAGAAGAAGAAAAATT against Slco3a1 | -1.03 |
| GCAUUCAGAAAUUGAGGGUTT against Sin3b | -0.0974 |
| GCCAAAUAAUCUGAAAGCCTT against Rpl28 | 0.309 |
| GCCCAUCUGAUGAAUACAATT against Mrto4 | 1.45 |
| GGCAUGAGCGAGUUAAACCTT against Usp53 | 1.65 |
| GGUUCCAUGAGAAAAGGUUTT against F2r | -1.45 |
| GCAUCAAUUGUCAGGAAAUTT against Rev3l | 0.807 |

| Sequence | z-score |
| --- | --- |
| AGACCUUGAGAACAUUCUUTT against Nkx2-6 | 0.925 |
| GGUGCUAUGUGCGUUUGAUTT against 9830107B12Rik | 1.97 |
| GCAAAUGAGAGGUCUGUUGTT against Olfr1024 | -2.52 (active) |
| GGAAUCUCACCAAUCCAAATT against Rab14 | -0.364 |
| GGACUACCAAUACGAACUGTT against Il23a | 2.22 (active) |
| GCCGUUCACCAUGAAAUGGTT against Prkci | -0.898 |
| GCACACUACAACGUAUCACTT against Stpg2 | 1.31 |
| GGGUUUCACCCAAAGCCUUTT against Zfp354c | -1.41 |
| GGCCGAGAGUAUUUCUACATT against Efna5 | -0.254 |
| GGCACAAGUUGACCAAUAUTT against Rtn1 | -0.263 |
| GGACCAGGAUAGGACCAAUTT against Avpr2 | 2.33 (active) |
| CCGUGAUCUUAAACCCUCUTT against Mapk7 | -0.988 |
| CCUAAACUCAGUGCCUCAGTT against Mrps36 | 0.579 |
| GGGUCCUCUUUAAAAGGCUTT against Smc6 | -1.1 |
| CCCGGACCUUGAAUAAGCATT against Piwil4 | -1.06 |
| GGAGUCCGCUCAGAAUUUGTT against Lhpp | -0.194 |
| GGGCAACUAUUGAUGAGGUTT against Acap3 | -0.138 |
| GCCAGUUUAAGUCUCUCCATT against Tmem168 | -2.37 (active) |
| GGAUGACAAGGUUAAGCUATT against Golm2 | -0.0855 |
| GGACACAAAGAAGAAGAGGTT against Tarsl2 | 0.707 |
| CCUUAGCAAUGGGAUUGAUTT against Rasl12 | 0.448 |
| GGCUGUAAGGGAACAGCUATT against Irf2bp1 | -0.615 |

| Sequence | z-score |
| --- | --- |
| GGUAUAGUUAAAGUGAGAGTT against Sp8 | -0.883 |
| GGGCUAAUGAGAUAGGUUUTT against Slc19a2 | 2.18 (active) |
| GCGUAUAAGCUCAGUAGACTT against Phlpp1 | 1.06 |
| GCUUGCUUCGCCUACAUUGTT against Slc46a3 | -0.501 |
| GACCACACUCAUCCAGGCUTT against Gtpbp6 | 0.817 |
| GGCAGGCAAUUCAAACAAUTT against Orm1 | -1.24 |
| CGAGUCAAUCAACUUGUCUTT against Olfr54 | -0.882 |
| GCCAGUUCAUACAAGAGGGTT against Zfp946 | 0.623 |
| GGCCAGAUAGCAAAACAGCTT against Mpst | 0.897 |
| GGAGAUUGGACCACUAUGATT against Sec24d | -1.31 |
| GGAAGGUGAAGCCAGUUUCTT against Traf3ip2 | 2.02 (active) |
| GGAUGAAUGCAGCUUCCAUTT against Myh14 | 2.35 (active) |
| GCGAGGAAAGAGCACUGUATT against Fam107a | -0.103 |
| GGUCCCAGACUGAGUGAAATT against Epo | -0.302 |
| GGGAAAGAUUCAUGUUACUTT against Mug2 | -0.804 |
| GGAAUCCUUUCCUAAAUUGTT against Lin9 | 0.745 |
| CCUUAAGCAGAGUUCAAAGTT against Timm22 | 0.197 |
| GGGAGGACAGUCAUUGGUUTT against Phldb1 | -1.84 |
| GGCUUUCCUUACCAUAUAUTT against Trim7 | -0.675 |
| GGUGUACUUUAUCUCACGATT against Olfr6 | 1.1 |
| GCCCGAAUACAGGAAGAUCTT against Hspg2 | 1.42 |
| GCCAAAUUAGCAGCUUGUGTT against Rln3 | -0.0674 |

| Sequence | z-score |
| --- | --- |
| CGACCAGAAGUGGUAUGUCTT against Adra2a | -1.03 |
| GGUUGAUGAUAGCUCUGAATT against Opn1mw | -0.22 |
| GGUCAAGGAGUUCAUUCUGTT against Matn2 | -1.33 |
| GGAACACAAAUUGUGCUUATT against Zfp462 | 0.199 |
| GACAGCAACGUGAAAUUAGTT against Xlr | -0.828 |
| GCACAGUAACCUAAAAUACTT against Tanc2 | -1.48 |
| GGAUUUGUGUCCAUCGUGCTT against Olfr66 | 0.00905 |
| GCAACGUGAAACAUAUUCUTT against Cpb1 | 1.69 |
| CGUGUGUGUCAUGUUACGGTT against Dusp2 | -0.901 |
| GGCAAACAUUUCAAAUACATT against Tgm4 | 2.12 (active) |
| CGGUCAUUUGAAGUAGGAATT against Pwwp3a | 0.76 |
| CCUCACAAUAUCUUUAGAATT against Cep162 | -0.0322 |
| GGAUUUGAGGUUCAUAUAATT against Cdk20 | -2.48 (active) |
| CCUAAAUUUGAGGUAACCUTT against Zbtb21 | 0.571 |
| GGGCUGUGAUAUGCAACUCTT against Teddm2 | -0.988 |
| GGACAUCCAGACCAAUGUCTT against Psmd8 | 1.1 |
| GGUGUCUGAGUAAUUCUGGTT against Zscan5b | -1.55 |
| GGUGCAACCAGUGUGUGAUTT against St6galnac6 | 4.22 (active) |
| GGCAGUGGAGUGUAUGGAUTT against Popdc2 | -0.531 |
| GGCAUCACACAGGAGAAAATT against Ppp1r16b | -0.391 |

Source: PubChem BioAssay AID1508600 (Functional Genomics Laboratory (NCATS/FGL), 2020)
